Compound activity: PubChem, several laboratories
Most compounds without a hit are left out; they make up all but 3.7% or so of the library.
BJeLR lethal = kills HRASV12-expressing BJeLR cells | BJeLR (HRASV12) viability, CellTiter-Glo ATP luminescence, 48 h | inhibition, % (concentration not given with the values) | 0.17% of 300,000 active | AID 1554; in the data active means inhibition above about 50%; inconclusive means no clear call, values can overlap the other calls
BH1578 lux ind = inducers of Vibrio cholerae quorum light production without autoinducers; V. cholerae BH1578 lux reporter, luminescence, 6 h; activation, % at 18.7 µM; 0.16% of 350,000 active; in the data active means activation mostly above about 9.7%, no sharp cut-off; inconclusive means no clear call, values can overlap the other calls; inactive means mostly below about 3.7%
Anthrax LF inh2 = inhibitors of Bacillus anthracis lethal factor protease | multiplex microsphere protease cleavage assay, LF | inhibition, % at 10 µM | P15917 | 0.12% of 360,000 active | AID 588501; further: plate controls were buffer without enzyme for full effect and enzyme alone for no effect
Target sequence (P15917 whole entry, looked up): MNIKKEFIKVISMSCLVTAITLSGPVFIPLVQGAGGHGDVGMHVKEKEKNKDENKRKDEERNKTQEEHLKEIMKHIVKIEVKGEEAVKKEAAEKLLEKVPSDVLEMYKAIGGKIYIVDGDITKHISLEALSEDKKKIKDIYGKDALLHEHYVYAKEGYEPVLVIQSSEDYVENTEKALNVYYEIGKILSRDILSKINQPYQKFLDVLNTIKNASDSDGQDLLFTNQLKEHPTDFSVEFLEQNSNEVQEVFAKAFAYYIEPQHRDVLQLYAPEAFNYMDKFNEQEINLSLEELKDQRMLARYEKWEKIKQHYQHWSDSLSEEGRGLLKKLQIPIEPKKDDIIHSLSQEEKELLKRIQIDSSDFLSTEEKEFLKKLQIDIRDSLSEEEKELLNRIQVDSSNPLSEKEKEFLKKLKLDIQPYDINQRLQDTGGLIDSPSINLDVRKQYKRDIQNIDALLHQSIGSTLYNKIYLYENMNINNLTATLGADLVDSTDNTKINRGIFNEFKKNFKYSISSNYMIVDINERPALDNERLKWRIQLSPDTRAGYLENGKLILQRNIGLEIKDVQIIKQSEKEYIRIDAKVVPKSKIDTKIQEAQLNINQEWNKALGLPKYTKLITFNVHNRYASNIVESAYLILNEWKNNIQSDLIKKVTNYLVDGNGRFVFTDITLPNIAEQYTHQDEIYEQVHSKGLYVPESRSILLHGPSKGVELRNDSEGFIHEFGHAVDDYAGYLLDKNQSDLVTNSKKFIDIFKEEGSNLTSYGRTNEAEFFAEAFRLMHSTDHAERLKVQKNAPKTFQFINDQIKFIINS
BoNT F protease = BoNT F light chain protease inhibition; Multiplex microsphere protease cleavage assay, flow cytometry; inhibition, % at 10 µM; 0.22% of 360,000 active; in the data active means inhibition above about 35%, passing the limit was not always enough; inconclusive means no clear call, values can overlap the other calls; further: plate controls were buffer without enzyme for full effect and enzyme alone for no effect
BoNT A protease = inhibitors of Botulinum neurotoxin A light chain protease; multiplex microsphere protease substrate cleavage, flow cytometry; inhibition, % at 10 µM; 0.17% of 360,000 active; AID 588499; further: plate controls were buffer without enzyme for full effect and enzyme alone for no effect
Autofluor counter = counter-screen for toxin protease inhibitors: compound fluorescence; fluorescence intensity (concentration not given with the values); 3.1% of 360,000 active; compound autofluorescence counterscreen, microsphere flow cytometry; stronger effect = higher value; in the data active means fluorescence intensity above about 16000; inconclusive means no clear call, values can overlap the other calls
The depositor's hits bear a star; i = inactive; ? = inconclusive; / = no result shown. Unless noted, no stated cut-off is given here; in the data, active means inhibition above about 30%; inconclusive means no clear call, values can overlap the other calls; inactive means below that.

SMILES | BJeLR lethal | BH1578 lux ind | Anthrax LF inh2 | BoNT F protease | BoNT A protease | Autofluor counter
Cc1c(OCC(=O)C(C)(C)C)ccc2c3c(c(=O)oc12)CCCC3 | -11 | 0 | 28 | ? | 1 | 4197
O=C(c1ccccc1)c1nn(-c2ccccc2)c2nnc(Cc3ccccc3)c(=O)n12 | 12 | i | -2 | -2 | -2 | 17139*
Cc1cccc(NC(=O)Nc2ccccc2)n1 | -4 | 0 | -6 | 13 | -2 | 3126
COc1ccc(S(=O)(=O)N(CC(=O)NCc2ccncc2)Cc2ccccc2)cc1 | -15 | -1 | -1 | -20 | 0 | 4105
CCc1ccccc1NC(=O)CSc1n[nH]c(-c2cccnc2)n1 | -14 | 0 | 5 | -18 | 0 | 3495
CC1=CC(=O)N(c2cccc(C(F)(F)F)c2)C1c1ccc(Cl)cc1 (stereo not given) | 4 | 0 | -2 | -1 | 1 | 23466*
O=C(O)C1C2C=CC(C2)C1C(=O)Nc1cccc(F)c1 (stereo not given) | 7 | -1 | -1 | -4 | -1 | 22384*
COC(=O)Nc1ccc(S(=O)(=O)N2CCCc3ccccc32)cc1 | -6 | i | -1 | -2 | -1 | 16570*
Cc1ccc(NS(=O)(=O)c2cccc(C(=O)O)c2)c(C)c1 | 0 | 2 | 3 | 0 | 1 | 7495
O=C(Nc1ccc(C(O)c2ccccc2)cc1)[C@H]1C[C@H](O)[C@@H](CO)O1 (stereo not given in full) | / | 0 | -3 | -2 | 0 | 3839
CC1(C(=O)NS(=O)(=O)c2ccccc2Cl)CCN1C(=O)Cc1ccc(Cl)cc1Cl (stereo not given) | / | 1 | -4 | -2 | 0 | 2948
CCOC(=O)c1cc(OC(=O)c2ccccc2Br)n(-c2ccccc2)n1 | -11 | 4 | -2 | -6 | 0 | 10633
CN(C)c1ccc(-c2csc(C(C)(O)c3cccc(F)c3)n2)cc1 (stereo not given) | / | i | -4 | -4 | -1 | 2924
CCS(=O)(=O)N1Cc2ccccc2CC1C(=O)Nc1ccc(C)cc1 (stereo not given) | -1 | i | 0 | -1 | 1 | 22120*
O=c1[nH]c(=O)n(C2CCCCCC2)c(O)c1C=NC1CCN(Cc2ccccc2)CC1 | 8 | 38* | -3 | -4 | 1 | 4639
CCCn1c(SCC(=O)Nc2nc(C)cs2)nnc1-c1cccnc1 | / | -1 | 1 | -11 | -1 | 3482
O=C1NCCCCC1NS(=O)(=O)c1ccc(Cl)cc1 (stereo not given) | -6 | 2 | -2 | 6 | -2 | 3561
O=C(Nc1ccccc1C(=O)O)c1cccc(NS(=O)(=O)c2ccc(Br)cc2)c1 | -11 | 0 | 6 | 6 | 0 | 3689
N=c1n(CCN2CCOCC2)c2ccccc2n1Cc1ccccc1Br | -1 | i | -1 | -1 | 0 | 19620*
O=C(c1cnc2ccccn2c1=O)N1CCCc2ccccc21 | -4 | 0 | -6 | 10 | 9 | 17332*
CSc1ncnc2c1ncn2CCCNCCCc1ccccc1 | / | -1 | -3 | -4 | 0 | 2942
NS(=O)(=O)c1ccc(CCNC(=O)c2cccnc2)cc1 | -13 | 0 | -4 | -5 | -2 | 20577*
CC(C)(C)SCCNC(=O)CN(c1ccc(F)c(Cl)c1)S(C)(=O)=O | -7 | 0 | 1 | -2 | 1 | 23547*
CCOC(=O)CN1C(=O)C(O)(CC(=O)c2cccc(OC)c2)c2ccccc21 (stereo not given) | -9 | i | -4 | 1 | -1 | 23744*
CC(=O)N1CCN(c2ccc(S(=O)(=O)N3CCCCC3)cn2)CC1 | -3 | i | 2 | -7 | -4 | 18018*
SMILES | BJeLR lethal | BH1578 lux ind | Anthrax LF inh2 | BoNT F protease | BoNT A protease | Autofluor counter
O=C(Nc1ccc(CN2CCOCC2)cc1)c1ccc(-c2cccc(Cl)c2)o1 | 3 | 3 | -1 | 0 | 0 | 20353*
CC(C)C(NC(=O)c1cccs1)C(=O)NC1=NCCS1 (stereo not given) | 10 | -1 | -1 | 3 | ? | 21605*
COc1ccc(N2CCN(Cc3nc(-c4ccc(Cl)cc4Cl)no3)CC2)cc1 | 3 | 0 | -6 | -7 | -2 | 20566*
O=S(=O)(Nc1ccc(Cc2ccncc2)cc1)c1ccc(Br)s1 | 5 | -6 | -1 | -2 | -1 | 16939*
CCn1nccc1NC(=O)c1csc([C@@H]2C[C@H](O)[C@@H](CO)O2)n1 | / | 0 | -2 | 1 | 0 | 3640
COc1ccc(OC)c(S(=O)(=O)NC2CCCCC2)c1 | 4 | 0 | -2 | -2 | -2 | 22696*
CCOc1cc2c(c3c1C(c1ccccc1)N(S(=O)(=O)c1ccc(C)cc1)C3)C(=O)C=CC2=O (stereo not given) | / | / | -4 | -3 | 2 | 5053
Cc1ccc(C(=O)Nc2ccccc2C(=O)O)cc1S(=O)(=O)NC1CCCCC1 | -3 | 0 | -3 | 1 | 4 | 4898
CCCc1nnc(NC(=O)CCCN2C(=O)c3ccccc3C2=O)s1 | 4 | i | -2 | -6 | 0 | 2716
CCN(CC)C(=O)C(C)OC(=O)COc1ccc(Cl)cc1C (stereo not given) | -14 | -3 | -3 | -2 | -1 | 22121*
CC1(C(=O)NCCC#N)CCN1C(=O)Cc1ccc(-c2ccccc2)cc1 (stereo not given) | / | 0 | -11 | 0 | 0 | 3988
CCn1c(=O)n(CC(=O)N2CC(C)CC(C)C2)c(=O)c2ccccc21 (stereo not given) | -5 | 0 | -3 | 0 | 0 | 20034*
C=CCNC(=O)c1ccc(N(Cc2ccc(Cl)cc2)S(C)(=O)=O)cc1 | -5 | 0 | 10 | 39* | 1 | 3005
CCC(C)(C(=O)NC1CCCC1)N(C(=O)c1cnccn1)c1c(C)n(C)n(-c2ccccc2)c1=O (stereo not given) | -9 | i | 0 | 3 | ? | 21671*
Cc1ccc(NC(=O)CN(C)C(=O)C2CCC2)cc1 | / | 1 | 1 | 3 | 3 | ?
CN(C)c1ccc(-c2csc(C(O)c3ccc(F)c(F)c3)n2)cc1 (stereo not given) | / | -1 | -10 | -4 | 0 | 3378
O=C(NCCc1ccccc1C(F)(F)F)c1cc(COc2ccccc2)on1 | / | 0 | 5 | -4 | -1 | 4210
O=C(NC1CCN(Cc2ccccc2)CC1)c1ccc(CS(=O)c2ccccc2Cl)o1 (stereo not given) | / | i | -2 | -3 | 0 | 4206
CN(C)CC#CCC(O)(c1ccccc1)C1CCCC1 (stereo not given) | 7 | -2 | 0 | -3 | -1 | 23845*
CCc1ccccc1NC(=O)COc1cccc(-n2cnnn2)c1 | -4 | 0 | 4 | -22 | 0 | 3834
CS(=O)(=O)Nc1cccc(-c2ccc3nncn3c2)c1 | / | 0 | -4 | -9 | 0 | 3084
Oc1c(Cl)cc(CN2CCOCC2)c2cccnc12 | / | 4 | 4 | 1 | 3 | 8861
